From PubChem BioAssay (EPA / NIEHS)
Results filed as inconclusive are left out. Activity calls are given as the source filed them. How the source made its calls, unless noted: active means hit-call score of the fitted dose curve at least 0.9, where 1 is the maximum; inconclusive means response in the unintended direction; inactive means score below 0.9.

Columns and labels:
[1] = molecular target: Peroxisome proliferator-activated receptor gamma (Homo sapiens) (UniProt P37231); experiment: OT_PPARg_PPARgSRC1_0480: Odyssey Thera (OT) 8-hour Protein-Complementation Assay for Peroxisome Proliferator-activated Receptor Gamma / SRC-1 Co-activator (AID 2283387);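 further: nuclear to cytoplasmic split Venus YFP fluorescence ratio reporting PPARg SRC-1 interaction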
Chain of Peroxisome proliferator-activated receptor gamma (Homo sapiens) (P37231 whole entry, looked up, the tested form may be a part): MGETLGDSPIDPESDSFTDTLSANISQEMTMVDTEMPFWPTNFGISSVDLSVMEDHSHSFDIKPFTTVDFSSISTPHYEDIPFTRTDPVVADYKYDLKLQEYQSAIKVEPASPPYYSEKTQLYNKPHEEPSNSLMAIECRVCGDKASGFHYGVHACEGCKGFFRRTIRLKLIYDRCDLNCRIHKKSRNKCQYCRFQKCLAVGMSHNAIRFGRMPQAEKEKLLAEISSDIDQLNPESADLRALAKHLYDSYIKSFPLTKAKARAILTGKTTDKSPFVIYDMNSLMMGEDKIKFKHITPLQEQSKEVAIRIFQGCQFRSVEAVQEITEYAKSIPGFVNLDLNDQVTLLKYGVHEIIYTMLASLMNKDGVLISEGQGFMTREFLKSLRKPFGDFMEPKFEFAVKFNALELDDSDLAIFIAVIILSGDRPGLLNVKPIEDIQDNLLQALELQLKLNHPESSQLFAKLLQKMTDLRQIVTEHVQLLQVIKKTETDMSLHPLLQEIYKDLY
In short: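 Split-YFP (IFP1/IFP2) PPARg/SRC-1 reporter, HEK293T, 37 °C, 5% CO2; 8 h compound; formaldehyde fix + Draq5; high-content imaging, N/C ratio, ≥350 cells/image, positive direction vs DMSO.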

[2] = molecular target: Peroxisome proliferator-activated receptor gamma (Homo sapiens) (UniProt P37231); experiment: OT_PPARg_PPARgSRC1_1440: Odyssey Thera (OT) 24-hour Protein-Complementation Assay for Peroxisome Proliferator-activated Receptor Gamma/ SRC-1 Co-activator (AID 2283388);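 further: nuclear to cytoplasmic ratio of reconstituted Venus YFP fluorescence in fixed imaged cells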
In short: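 Cells carrying the PPARg/SRC-1 fragment-complementation reporter receive compound for 24 hours, are fixed and counterstained with Draq5, then imaged. Increased nuclear relative to cytoplasmic YFP fluorescence above DMSO baseline indicates binding activity.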

[3] = CEETOX_H295R_11DCORT: CeeTox H295R High-throughput Steroidogenesis Assay for 11-Deoxycortisol (11DCORT) (AID 2283432; active means hit-call score of the fitted dose curve at least 0.9, where 1 is the maximum; inactive means score below 0.9;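 on AC50: 11-deoxycortisol secreted into the medium measured by LC-MS/MS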); settings: actives raise or lower the signal
In short: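 Steroidogenesis in human H295R cells: 48 h chemical exposure after forskolin priming, 11-deoxycortisol measured by LC-MS/MS.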

[4] = CEETOX_H295R_OHPREG: CeeTox H295R High-throughput Steroidogenesis Assay for OH-Pregnenolone (OHPREG) (AID 2283434; active means hit-call score of the fitted dose curve at least 0.9, where 1 is the maximum; inactive means score below 0.9); settings: actives raise or lower the signal
In short: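 Readout: HPLC-MS/MS of 17alpha-hydroxypregnenolone in medium after 48 h chemical exposure of H295R cells pretreated with forskolin. Values fitted bidirectionally relative to DMSO; chemicals reducing viability to 20–70% were retested after 10-fold dilution.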

[5] = CEETOX_H295R_OHPROG: CeeTox H295R High-throughput Steroidogenesis Assay for OH-Progesterone (OHPROG) (AID 2283435; active means hit-call score of the fitted dose curve at least 0.9, where 1 is the maximum; inactive means score below 0.9); settings: actives raise or lower the signal
In short: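 HPLC-MS/MS quantification of 17alpha-hydroxyprogesterone secreted by H295R cells after 48 h chemical exposure, following 48 h 10 uM forskolin prestimulation. Gain or loss of signal fitted relative to DMSO. Viability checked by MTT in the same wells.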

[6] = CEETOX_H295R_CORTISOL: CeeTox H295R High-throughput Steroidogenesis Assay for Cortisol (AID 2283438; active means hit-call score of the fitted dose curve at least 0.9, where 1 is the maximum; inactive means score below 0.9;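 further: cortisol secreted into medium quantified by LC-MS/MS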); settings: actives raise or lower the signal
In short: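 Read-out: cortisol in culture medium by reverse-phase C18 HPLC with ESI-positive tandem MS, after MTBE liquid-liquid extraction. Cells: human adrenal H295R, forskolin-primed (10 uM, 48 h) before 48 h chemical exposure in 0.1% DMSO.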

[7] = CEETOX_H295R_DOC: CeeTox H295R High-throughput Steroidogenesis Assay for DOC (AID 2283439; active means hit-call score of the fitted dose curve at least 0.9, where 1 is the maximum; inactive means score below 0.9); settings: actives raise or lower the signal
In short: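 Human adrenocortical H295R cells, passages up to 10, received 10 uM forskolin for 48 h before chemical addition. After another 48 h exposure in 0.1% DMSO, secreted DOC was measured by LC-MS/MS, with gain or loss fitted against DMSO controls.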

[8] = read-out: Tumor necrosis factor receptor superfamily member 6 (Homo sapiens) (UniProt P25445); experiment: LTEA_HepaRG_FAS: Life Technologies and Expression Analysis (LTEA) Assay for Fas cell surface death receptor (FAS) using HepaRG (AID 2283447; active means hit-call score of the fitted dose curve at least 0.9, where 1 is the maximum; inactive means score below 0.9); settings: mRNA level, 48 h; actives raise or lower the signal
In short: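 Differentiated human HepaRG cells, pre-cultured 48 h, were exposed in duplicate for 48 h to 8-point half-log concentrations (top 100 uM, 0.5% DMSO) in serum-free induction medium; FAS mRNA measured by qRT-PCR, normalized to ACTB/GAPDH/POLR2A, bidirectional fit versus DMSO.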

[9] = read-out: Fatty acid synthase (Homo sapiens) (UniProt P49327); experiment: LTEA_HepaRG_FASN: Life Technologies and Expression Analysis (LTEA) Assay for Fatty Acid Synthase (FASN) using HepaRG (AID 2283448; active means hit-call score of the fitted dose curve at least 0.9, where 1 is the maximum; inactive means score below 0.9); settings: mRNA level, 48 h; actives raise or lower the signal
In short: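 HepaRG, 48 h exposure, 8-pt half-log series top 100 uM, 0.5% DMSO vehicle, duplicates. Readout: FASN transcript by Fluidigm qRT-PCR; housekeeping-normalized; bidirectional curve fit vs DMSO baseline.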

[10] = read-out: Cyclin D2 (CCND2), CCND2 (gene 894); experiment: LTEA_HepaRG_CCND2: Life Technologies and Expression Analysis (LTEA) Assay for Cyclin D2 (CCND2) using HepaRG (AID 2283449; active means hit-call score of the fitted dose curve at least 0.9, where 1 is the maximum; inactive means score below 0.9;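 further: CCND2 transcript measured by TaqMan qRT-PCR and normalised to three housekeeping genes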); settings: mRNA level, 48 h; actives raise or lower the signal
In short: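 In this HepaRG study, an eight-point concentration series (max 100 uM, 0.5% DMSO) is applied for 48 h. CCND2 mRNA change is derived by qRT-PCR normalised to ACTB, GAPDH and POLR2A.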

[11] = read-out: Cyclin Dependent Kinase Inhibitor 1A (CDKN1A), CDKN1A (gene 1026); experiment: LTEA_HepaRG_CDKN1A: Life Technologies and Expression Analysis (LTEA) Assay for Cyclin Dependent Kinase Inhibitor 1A (CDKN1A) using HepaRG (AID 2283450; active means hit-call score of the fitted dose curve at least 0.9, where 1 is the maximum; inactive means score below 0.9); settings: mRNA level, 48 h; actives raise or lower the signal
In short: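 Gain or loss of CDKN1A transcript is scored by bidirectional fitting against 0.5% DMSO vehicle. Human HepaRG cultures receive chemicals for 48 h across an 8-point series peaking at 100 uM; expression comes from qRT-PCR.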

[12] = read-out: Cyclin D1 (CCND1), CCND1 (gene 595); experiment: LTEA_HepaRG_CCND1: Life Technologies and Expression Analysis (LTEA) Assay for Cyclin D1 (CCND1) using HepaRG (AID 2283451; active means hit-call score of the fitted dose curve at least 0.9, where 1 is the maximum; inactive means score below 0.9); settings: mRNA level, 48 h; actives raise or lower the signal
In short: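 Expression change is measured by qRT-PCR in HepaRG cells after 48 h treatment across eight concentrations topping at 100 uM, with duplicate wells and DMSO (0.5%) serving as baseline for bidirectional fitting.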

[13] = read-out: catalase (CAT), CAT (gene 847); experiment: LTEA_HepaRG_CAT: Life Technologies and Expression Analysis (LTEA) Assay for catalase (CAT) using HepaRG (AID 2283452; active means hit-call score of the fitted dose curve at least 0.9, where 1 is the maximum; inactive means score below 0.9); settings: mRNA level, 48 h; actives raise or lower the signal
In short: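 Differentiated HepaRG cells in serum-free induction medium were dosed 48 h in duplicate, eight half-log concentrations from 100 uM in 0.5% DMSO. Transcript measured by TaqMan qRT-PCR, normalised to ACTB/GAPDH/POLR2A, fitted bidirectionally against DMSO.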

[14] = read-out: flavin-containing dimethylaniline monooxygenases 3 (FMO3), FMO3 (gene 2328); experiment: LTEA_HepaRG_FMO3: Life Technologies and Expression Analysis (LTEA) Assay for flavin-containing dimethylaniline monooxygenases 3 (FMO3) using HepaRG (AID 2283453; active means hit-call score of the fitted dose curve at least 0.9, where 1 is the maximum; inactive means score below 0.9); settings: mRNA level, 48 h; actives raise or lower the signal
In short: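 Eight-point concentration-response in serum-free HepaRG cultures (top 100 uM, 0.5% DMSO, 48 h). Read-out: FMO3 mRNA level normalized to three endogenous control genes, fitted bidirectionally versus vehicle.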

[15] = read-out: Cytochrome P450 (CYP1A1), CYP1A1 (gene 1543); experiment: LTEA_HepaRG_CYP1A1: Life Technologies and Expression Analysis (LTEA) Assay for Cytochrome P450 (CYP1A1) using HepaRG (AID 2283454; active means hit-call score of the fitted dose curve at least 0.9, where 1 is the maximum; inactive means score below 0.9); settings: mRNA level, 48 h; actives raise or lower the signal
In short: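 Using HepaRG cultures with 0.5% DMSO as vehicle, eight-concentration exposures (max 100 uM) lasted 48 h. Transcript levels were measured by TaqMan qRT-PCR and normalized to ACTB, GAPDH and POLR2A.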

[16] = read-out: CFLAR gene, CFLAR (gene 8837); experiment: LTEA_HepaRG_CFLAR: Life Technologies and Expression Analysis (LTEA) Assay for CFLAR gene using HepaRG (AID 2283455; active means hit-call score of the fitted dose curve at least 0.9, where 1 is the maximum; inactive means score below 0.9); settings: mRNA level, 48 h; actives raise or lower the signal
In short: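 Gain- or loss-of-signal changes in CFLAR transcript were fitted bidirectionally relative to 0.5% DMSO. Cells (HepaRG, duplicate wells) were dosed for 48 h across eight half-log concentrations topping at 100 uM; quantitation by TaqMan qRT-PCR.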

[17] = read-out: Forkhead box O1 (FOXO1), FOXO1 (gene 2308); experiment: LTEA_HepaRG_FOXO1: Life Technologies and Expression Analysis (LTEA) Assay for Forkhead box O1 (FOXO1) using HepaRG (AID 2283456; active means hit-call score of the fitted dose curve at least 0.9, where 1 is the maximum; inactive means score below 0.9); settings: mRNA level, 48 h; actives raise or lower the signal
In short: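 Using one lot of HepaRG hepatic cells kept in 0.5% DMSO, the team applied test chemicals in duplicate, half-log dilutions from 100 uM, for 48 h. Expression, normalised to ACTB/GAPDH/POLR2A, was compared with vehicle in either direction.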

Chain of Fatty acid synthase (Homo sapiens) (P49327 whole entry, looked up): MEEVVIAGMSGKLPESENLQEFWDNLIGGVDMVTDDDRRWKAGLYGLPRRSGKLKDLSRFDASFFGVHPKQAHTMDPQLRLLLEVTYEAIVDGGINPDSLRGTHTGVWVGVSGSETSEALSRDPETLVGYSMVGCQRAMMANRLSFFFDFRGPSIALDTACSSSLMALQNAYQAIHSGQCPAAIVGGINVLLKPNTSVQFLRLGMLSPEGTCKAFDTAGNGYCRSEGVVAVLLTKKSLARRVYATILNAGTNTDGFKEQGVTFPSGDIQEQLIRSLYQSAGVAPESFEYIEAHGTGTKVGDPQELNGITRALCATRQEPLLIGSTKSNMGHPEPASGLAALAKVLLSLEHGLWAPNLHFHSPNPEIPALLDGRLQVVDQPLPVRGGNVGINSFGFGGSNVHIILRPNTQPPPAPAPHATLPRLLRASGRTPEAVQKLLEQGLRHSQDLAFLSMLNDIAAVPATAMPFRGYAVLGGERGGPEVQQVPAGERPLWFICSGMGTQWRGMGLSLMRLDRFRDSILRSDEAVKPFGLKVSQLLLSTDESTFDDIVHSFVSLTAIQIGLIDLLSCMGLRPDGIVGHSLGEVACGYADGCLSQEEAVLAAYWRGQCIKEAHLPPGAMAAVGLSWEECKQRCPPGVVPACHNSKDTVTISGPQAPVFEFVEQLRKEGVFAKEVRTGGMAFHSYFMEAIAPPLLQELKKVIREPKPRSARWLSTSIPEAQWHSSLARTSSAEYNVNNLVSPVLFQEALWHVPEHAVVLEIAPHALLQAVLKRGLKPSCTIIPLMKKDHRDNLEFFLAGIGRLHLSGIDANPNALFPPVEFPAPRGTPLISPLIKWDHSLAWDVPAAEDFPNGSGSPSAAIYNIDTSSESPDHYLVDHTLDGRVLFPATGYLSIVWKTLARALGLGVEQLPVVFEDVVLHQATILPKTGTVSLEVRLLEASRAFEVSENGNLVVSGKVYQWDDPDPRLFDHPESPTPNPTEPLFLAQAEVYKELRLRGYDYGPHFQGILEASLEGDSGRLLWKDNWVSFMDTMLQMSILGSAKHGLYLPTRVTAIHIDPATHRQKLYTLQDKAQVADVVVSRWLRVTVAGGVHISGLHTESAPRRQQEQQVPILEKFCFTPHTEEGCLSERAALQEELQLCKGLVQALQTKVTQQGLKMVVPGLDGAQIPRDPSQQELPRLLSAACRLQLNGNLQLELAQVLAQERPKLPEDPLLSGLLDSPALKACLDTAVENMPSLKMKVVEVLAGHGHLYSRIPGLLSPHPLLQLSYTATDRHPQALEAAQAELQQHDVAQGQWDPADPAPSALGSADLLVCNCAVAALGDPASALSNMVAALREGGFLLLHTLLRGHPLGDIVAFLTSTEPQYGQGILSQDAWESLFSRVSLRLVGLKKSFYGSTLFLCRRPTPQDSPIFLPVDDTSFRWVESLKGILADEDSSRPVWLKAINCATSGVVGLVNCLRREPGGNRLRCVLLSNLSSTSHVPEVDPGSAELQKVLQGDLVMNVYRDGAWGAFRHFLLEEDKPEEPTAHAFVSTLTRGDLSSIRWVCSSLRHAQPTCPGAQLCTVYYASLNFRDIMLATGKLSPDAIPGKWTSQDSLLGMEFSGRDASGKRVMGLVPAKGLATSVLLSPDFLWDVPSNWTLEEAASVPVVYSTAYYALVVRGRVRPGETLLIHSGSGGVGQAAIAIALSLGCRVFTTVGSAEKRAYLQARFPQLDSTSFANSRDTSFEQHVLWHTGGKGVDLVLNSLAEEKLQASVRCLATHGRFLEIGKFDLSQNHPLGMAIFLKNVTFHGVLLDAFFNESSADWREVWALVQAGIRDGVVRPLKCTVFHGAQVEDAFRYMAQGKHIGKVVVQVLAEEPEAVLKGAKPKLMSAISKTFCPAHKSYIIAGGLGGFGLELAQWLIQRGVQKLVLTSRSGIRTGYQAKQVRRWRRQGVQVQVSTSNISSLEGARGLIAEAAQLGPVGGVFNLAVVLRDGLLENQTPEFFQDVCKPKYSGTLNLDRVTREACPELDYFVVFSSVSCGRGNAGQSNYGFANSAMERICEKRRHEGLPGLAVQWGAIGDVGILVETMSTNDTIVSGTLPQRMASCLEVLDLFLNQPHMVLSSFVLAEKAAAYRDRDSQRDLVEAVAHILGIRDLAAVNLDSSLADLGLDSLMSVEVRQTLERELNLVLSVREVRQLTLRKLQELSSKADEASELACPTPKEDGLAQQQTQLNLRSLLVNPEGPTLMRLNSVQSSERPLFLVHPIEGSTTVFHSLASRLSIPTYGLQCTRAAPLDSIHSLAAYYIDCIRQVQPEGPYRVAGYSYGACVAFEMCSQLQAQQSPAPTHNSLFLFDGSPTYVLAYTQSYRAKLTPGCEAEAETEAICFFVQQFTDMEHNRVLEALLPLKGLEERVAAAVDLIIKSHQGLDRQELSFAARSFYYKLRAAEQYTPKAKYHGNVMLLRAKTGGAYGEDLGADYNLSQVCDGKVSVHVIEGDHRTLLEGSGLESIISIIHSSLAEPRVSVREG

COCCl
outcome [1]: inactive | outcome [2]: inactive

N#CCC#N
outcome [1]: inactive | outcome [2]: inactive

O=C(O)COc1ccc(Cl)cc1
outcome [1]: inactive | outcome [2]: inactive

CNC(=O)O/N=C/C(C)(C)S(C)(=O)=O
outcome [1]: inactive | outcome [2]: inactive

O=C(O)COc1cc(Cl)c(Cl)cc1Cl
outcome [1]: inactive | outcome [2]: inactive

CCOP(=S)(OCC)O/N=C(\C#N)c1ccccc1
outcome [1]: inactive | outcome [2]: inactive | AC50 [3]: 82.5 µM (active) | outcome [4]: inactive | outcome [5]: inactive | AC50 [6]: 87.8 µM (active) | AC50 [7]: 40.4 µM (active)

O=S1(=O)OC(c2cc(Br)c(O)c(Br)c2)(c2cc(Br)c(O)c(Br)c2)c2ccccc21
AC50 [1]: 46.5 µM (active) | AC50 [2]: 51.9 µM (active)

N#CCCC(Br)(C#N)CBr (stereo not given)
outcome [1]: inactive | outcome [2]: inactive

O=C(CBr)c1ccc(O)cc1
outcome [1]: inactive | outcome [2]: inactive

O=C(CCl)Nc1ccccc1
outcome [1]: inactive | outcome [2]: inactive

O=c1nc(O)n(Cl)c(=O)n1Cl
outcome [1]: inactive | outcome [2]: inactive

O=CCCl
outcome [1]: inactive | outcome [2]: inactive

N#CS
outcome [1]: inactive | outcome [2]: inactive

CC(C)N(C(=O)CCl)c1ccccc1
outcome [1]: inactive | outcome [2]: inactive

CC(C)(C)c1ccccc1O
outcome [1]: inactive | outcome [2]: inactive | outcome [3]: inactive | outcome [4]: inactive | outcome [5]: inactive | outcome [6]: inactive | outcome [7]: inactive | outcome [8]: inactive | outcome [9]: inactive | outcome [10]: inactive | outcome [11]: inactive | outcome [12]: inactive | outcome [13]: inactive | outcome [14]: inactive | AC50 [15]: 50 µM (active) | outcome [16]: inactive | outcome [17]: inactive
